High-throughput results deposited in PubChem BioAssay by several laboratories.
C-LANA FP: inhibitors of KSHV C-LANA binding to DNA, primary screen, biochemical, fluorescence polarization, FAM-LBS DNA, MBP-C-LANA, single point. inhibition, % at 9 µM. Kaposi's sarcoma herpesvirus LANA C-terminal domain (residues 932-1162) DNA binding. hit rate 0.078% among 340,000. AID 504423, 2011;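 active = highest replicate inhibition at or above 60% at 9 µM, even if other replicates fall short; inactive = all replicates below 60% inhibition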;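 note: 0% = neutral control wells and 100% = 4 µM acridine orange control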
EBV gp42 inh: Epstein-Barr virus gp42 inhibitors, primary screen, biochemical, uHTS, fluorescence polarization. Glycoprotein 42 (Epstein-Barr virus (strain AG876)), Q1HVG2. Fluorescence polarization binding assay, mP read-out. inhibition, % (tested at 21.74 µM). hit rate 0.42% among 220,000. AID 1085, 2008; in the data active = inhibition above about 50%
LANA-H2A inh: blockers of LANA interaction with H2A/H2B – biochemical, FP readout, HTS, primary screen. Protein LANA1 (Human herpesvirus 8 type P (isolate GK18)), Q9QR71. cell-free LANA-H2A/H2B peptide, fluorescence polarization. inhibition, % (test concentration not listed). hit rate 0.6% among 320,000. AID 2629, 2010; in the data active = inhibition mostly above about 10%, no sharp cut-off; inactive = mostly below about 6.7%
eLon inh: inhibitors of E. coli Lon protease, primary screen, biochemical, fluorescence polarization | purified E. coli Lon protease | inhibition, % at 7.94 µM | hit rate 0.42% among 360,000 | AID 602123, 2011; in the data active = inhibition above about 13%, passing the limit was not always enough;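 note: 0% = enzyme with probe and DMSO and 100% = no enzyme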
Keap1-Nrf2 PPI: Keap1-Nrf2 protein-protein interaction inhibitors, primary screen, biochemical, fluorescence polarization, single point. Kelch-like ECH-associated protein 1 (Homo sapiens), Q14145. inhibition, % at 9.4 µM. hit rate 0.15% among 340,000. Keap1 Kelch-Nrf2 peptide fluorescence polarization, 1536-well; in the data active = inhibition above about 12%;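 note: human Keap1 Kelch domain with fluorescein labeled Nrf2 9mer peptide probe; 0% = neutral control wells and 100% = peptide positive control; higher means more block of Keap1 binding to Nrf2 peptide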
GLD-1 TGE inh: GLD-1/TGE RNA complex disruptors, primary screen, biochemical, fluorescence polarization; purified GLD-1 + fluorescein TGE RNA; hit rate 0.44% among 320,000; Female germline-specific tumor suppressor gld-1 (Caenorhabditis elegans), Q17339; inhibition, % at 5.96 µM;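 active = percent inhibition above a per-plate cutoff, the plate mean of test compounds plus 3 SD, cut at about 30% in these data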;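 note: 0% = DMSO wells with GLD-1 and probe and 100% = wells lacking GLD-1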
Target sequence (Q17339 whole entry, looked up): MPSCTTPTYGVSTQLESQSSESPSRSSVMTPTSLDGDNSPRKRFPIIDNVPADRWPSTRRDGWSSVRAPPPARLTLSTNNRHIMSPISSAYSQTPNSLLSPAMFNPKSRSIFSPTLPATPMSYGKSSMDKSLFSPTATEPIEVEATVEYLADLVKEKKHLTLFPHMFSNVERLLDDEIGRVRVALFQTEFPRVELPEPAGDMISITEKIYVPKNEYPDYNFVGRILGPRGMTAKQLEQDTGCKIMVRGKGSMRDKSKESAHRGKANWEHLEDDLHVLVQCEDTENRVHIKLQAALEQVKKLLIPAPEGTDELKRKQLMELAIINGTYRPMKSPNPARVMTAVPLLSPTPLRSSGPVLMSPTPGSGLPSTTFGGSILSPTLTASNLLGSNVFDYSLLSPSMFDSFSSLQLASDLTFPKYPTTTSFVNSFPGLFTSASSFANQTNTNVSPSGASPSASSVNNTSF
Numbers without * were called inactive; i = inactive; nt = no result given; + = active, no number. Compounds with a hit are over-represented: about 1.5% of the library has one in this group of screens.

SMILES	C-LANA FP	EBV gp42 inh	LANA-H2A inh	eLon inh	Keap1-Nrf2 PPI	GLD-1 TGE inh
O=C(/C=C/[C@H]1O[C@@H](n2ccc(=O)[nH]c2=O)[C@H](O)[C@@H]1O)NCc1ccco1	nt	nt	nt	-11	nt	nt
O=C1CCC/C(=N\NC(=O)COc2ccc(Cl)cc2)C1	4	7	-5	16	-1	64*
Cc1nc(C(=O)N2CCc3c([nH]c4ccccc34)C2c2cc(F)ccc2F)cs1 (stereo unspecified)	0	-4	16*	-4	-3	6
Cc1cccc(C)c1NC(=O)CN(C)C(=O)c1ccc2c(=O)n3c(nc2c1)CCC3	0	nt	15*	-20	1	4
S=C(NCc1cccs1)Nc1cc(Cl)cc(Cl)c1	-1	-7	21*	5	-5	4
COc1ccc(/C=C2\CCCc3c2nc2ccccc2c3C(=O)O)cc1OC	nt	105*	91*	nt	nt	120*
Cc1noc(C)c1C(=O)OCC(=O)c1c[nH]c2ccccc12	0	-25	5	3	1	1
CC(OC(=O)C(C)N1C(=O)C2C3C=CC(C4CC34)C2C1=O)C(=O)c1ccccc1 (stereo unspecified)	1	-1	-4	2	-3	5
COc1cccc(C2=CC(c3ccc(N(C)C)cc3)n3ncnc3N2)c1 (stereo unspecified)	nt	-9	-4	nt	nt	-99
CC(OC(=O)c1ccc(S(=O)(=O)NCc2ccco2)cc1)C(=O)Nc1ccccc1 (stereo unspecified)	1	nt	14*	-4	1	3
O=c1c2cc(Br)ccc2nc2n1CCCCC2	-1	4	-5	-3	0	2
CCN(CC)C(=O)c1sc2nc(-c3cccs3)cc(-c3ccc(Cl)cc3)c2c1N	3	86*	4	11	-4	-16
CCN(CC)C(=O)Cn1c(C)c(/C=C/c2cc[n+](C)cc2)c2ccccc21	nt	nt	-133	i	-136	60*
CCCC/C(O)=C1\C(=O)CC(C)(C)CC1=Nc1ccc(N)cc1	0	-16	-2	-5	-3	0
COc1cc(CCN(C(C)=O)C2C(=O)Nc3ccccc3N=C2c2ccc3c(c2)OCO3)cc(OC)c1 (stereo unspecified)	nt	nt	nt	2	nt	nt
CCSc1nnc(NC(=O)[C@H](C)N2C(=O)C3CC=CCC3C2=O)s1 (stereo partly specified)	2	3	-3	7	2	2
NC(=O)c1ccc(NC(=O)COC(=O)CCC2CCCCC2)cc1	0	nt	-1	2	1	6
COC(=O)C1=COC(C)C2CN3CCc4c([nH]c5cc(OC)c(OC)cc45)C3CC12 (stereo unspecified)	33	74*	13	37	-2	53*
COC(=O)c1cc2n3ccccc3c(C)c(-c3ccccc3)c-2c1C(=O)OC	8	103*	0	38	-2	86*
OCC[n+]1ccc(/C=C/c2c[nH]c3ccccc23)cc1	-19	-131	-168	-255	-163	50*
COc1ccc(N2CCN(C(=O)CCS(=O)(=O)c3ccc(OC)cc3)CC2)cc1	2	-4	-3	-9	-9	4
O=C(NCc1ccccc1Br)c1cccc2c1C(=O)c1ccc(N3CCC(Cc4ccccc4)CC3)cc1S2(=O)=O	35	nt	6	-23	-1	157*
O=C1c2ccccc2C(=O)c2c1cccc2N1CCCC1	0	28	0	2	-3	6
CCOC(=O)C1CCN(C(=S)NC2CC3C=CC2C3)CC1 (stereo unspecified)	0	-13	21*	4	1	-2
Cc1cc(C(=O)NCC2CCCO2)n(-c2ccccc2)n1 (stereo unspecified)	-3	-5	-1	0	-6	2
SMILES	C-LANA FP	EBV gp42 inh	LANA-H2A inh	eLon inh	Keap1-Nrf2 PPI	GLD-1 TGE inh
Cc1ccc(S(=O)(=O)Cc2ccc([N+](=O)[O-])cc2)cc1	-4	nt	16*	11	-2	2
O=C(CN1C(=O)/C(=C/c2ccco2)SC1=S)Nc1ccc(C(=O)O)c(O)c1	108*	nt	5	-52	-9	4
O=C(CN1CCN(c2cccc(Cl)c2)CC1)NC1CCCc2ccccc21 (stereo unspecified)	-1	nt	20*	-24	-3	6
C=CCc1ccccc1OCC(O)CN1C(=O)c2ccccc2C1=O (stereo unspecified)	1	nt	13*	-2	-6	10
Cc1ccccc1NC(=O)N1c2ccccc2CC1C (stereo unspecified)	1	-19	54*	7	-5	2
Cc1ccc(-c2cn3nc(-c4ccccc4)c(-c4ccccc4)nc3n2)cc1	nt	126*	5	-61	nt	34*
CNC[C@@H]1Oc2cc(Br)ccc2S(=O)(=O)N([C@@H](C)CO)C[C@H]1C	nt	nt	nt	-4	nt	nt
O=C(Nc1ccncc1)Nc1ccc(F)cc1F	-1	73*	0	-11	-1	-3
Cc1ccc2nc(SCC(=O)Nc3ccccc3N3CCOCC3)c(C#N)cc2c1	-1	50*	3	-10	2	-11
COCCn1c(N)c(N(Cc2ccccc2)C(=O)CSCC(=O)Nc2ccc(C)cc2)c(=O)[nH]c1=O	2	nt	-1	-16	-3	1
COC(CNC(=O)c1ccc2c3c(onc13)-c1ccccc1C2=O)OC	-2	190*	0	31	101*	+
C=CCn1c(SCC(=O)c2c(N)n(C)c(=O)n(C)c2=O)nc2sc(C)c(C)c2c1=O	0	-27	111*	11	-5	-11
O=[N+]([O-])c1ccc(N2CCN(Cc3ccccc3)CC2)s1	-1	nt	1	-76	-5	-49
COc1ccc(Nc2nc(C(=O)N3CCc4cc(OC)c(OC)cc4C3)cs2)cc1	0	-4	-1	6	10	6
CC1(OC(=O)c2cccs2)C(=O)C=C2C=C(C3CC3)OC=C2C1=O (stereo unspecified)	2	nt	0	14	1	35*
COc1ccc(S(=O)(=O)N2CCN(C(=O)[C@@H]3CCCN3C(=O)c3cccs3)CC2)cc1	1	nt	nt	1	-3	nt
CCn1cc(C(=O)O)c(=O)c2cc(F)c(N3CCNCC3)cc21	2	-12	71*	4	-2	7
O=C(/C=C/c1cccc([N+](=O)[O-])c1)NCCSCc1cccc(Cl)c1	-1	12	-1	4	-3	3
NC(=O)c1cccc(-c2ccnc3c2CC(C(=O)Nc2cccc(C(F)(F)F)c2)O3)c1 (stereo unspecified)	nt	nt	nt	-4	nt	nt
